Values without a mark were called inactive.
Legend:
Test in all cases: log2 ratio of Biotin-Ahx-Ub-VS probe labelling (fragment/DMSO); higher = less target engagement (more negative = stronger competition), active = hit call of the paper (q ≤ 0.05, log2 ratio ≤ -1)
Conditions in all cases: compound concentration: 200 uM; treatment time: 3 h
USP42 = biological target: T1, USP42 (UniProt Q9H9J4)
T1 sequence (whole entry): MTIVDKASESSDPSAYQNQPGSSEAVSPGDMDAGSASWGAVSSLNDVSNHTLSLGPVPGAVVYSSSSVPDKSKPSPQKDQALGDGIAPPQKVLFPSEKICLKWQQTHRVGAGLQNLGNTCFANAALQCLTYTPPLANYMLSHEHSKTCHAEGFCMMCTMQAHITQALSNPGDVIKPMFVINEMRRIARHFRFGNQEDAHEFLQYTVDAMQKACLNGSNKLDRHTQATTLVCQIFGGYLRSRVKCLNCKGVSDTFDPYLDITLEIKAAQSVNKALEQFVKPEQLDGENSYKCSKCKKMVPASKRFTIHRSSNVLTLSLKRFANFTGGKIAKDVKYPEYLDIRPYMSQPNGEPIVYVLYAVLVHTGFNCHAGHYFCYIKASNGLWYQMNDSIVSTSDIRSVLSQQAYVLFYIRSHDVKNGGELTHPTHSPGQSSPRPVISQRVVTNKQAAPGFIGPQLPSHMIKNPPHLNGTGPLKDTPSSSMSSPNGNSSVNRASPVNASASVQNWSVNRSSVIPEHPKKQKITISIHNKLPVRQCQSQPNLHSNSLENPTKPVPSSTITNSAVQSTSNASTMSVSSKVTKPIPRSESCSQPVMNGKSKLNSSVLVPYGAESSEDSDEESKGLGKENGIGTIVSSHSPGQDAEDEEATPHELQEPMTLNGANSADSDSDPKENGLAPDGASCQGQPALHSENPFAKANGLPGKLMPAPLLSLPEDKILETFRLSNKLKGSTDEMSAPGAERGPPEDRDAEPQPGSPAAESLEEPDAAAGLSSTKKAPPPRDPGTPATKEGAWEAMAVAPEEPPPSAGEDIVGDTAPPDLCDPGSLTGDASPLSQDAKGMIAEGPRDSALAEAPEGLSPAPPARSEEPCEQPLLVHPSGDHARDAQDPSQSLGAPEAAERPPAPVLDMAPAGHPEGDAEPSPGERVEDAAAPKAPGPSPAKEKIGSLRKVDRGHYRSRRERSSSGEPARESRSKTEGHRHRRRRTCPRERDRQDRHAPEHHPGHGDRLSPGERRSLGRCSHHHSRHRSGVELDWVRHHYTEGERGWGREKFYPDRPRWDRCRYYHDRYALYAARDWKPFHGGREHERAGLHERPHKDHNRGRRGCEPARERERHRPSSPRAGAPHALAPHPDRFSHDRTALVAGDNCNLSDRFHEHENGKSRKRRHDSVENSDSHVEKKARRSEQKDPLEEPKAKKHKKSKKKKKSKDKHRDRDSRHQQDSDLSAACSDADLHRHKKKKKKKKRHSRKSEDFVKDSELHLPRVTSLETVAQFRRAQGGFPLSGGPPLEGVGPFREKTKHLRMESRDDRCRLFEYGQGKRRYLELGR
How it was run: (§1)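 HEK293T lysate in Tris/CHAPS/IGEPAL buffer with protease inhibitors (495 µg per sample) was given fragment at 200 µM or vehicle for 3 h, in triplicate. It then received Biotin-Ahx-Ub-VS at 0.5 µM final for 1 h. Labelled DUBs were NeutrAvidin-enriched, digested with LysC and trypsin, and run by diaPASEF LC-MS/MS. Values are average log2 fragment/vehicle ratios by unpaired t-test on global-median-normalised Spectronaut quantities of proteins with ≥2 unique peptides.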

USP46 = USP46 (UniProt P62068)
Sequence of USP46 (P62068 whole entry): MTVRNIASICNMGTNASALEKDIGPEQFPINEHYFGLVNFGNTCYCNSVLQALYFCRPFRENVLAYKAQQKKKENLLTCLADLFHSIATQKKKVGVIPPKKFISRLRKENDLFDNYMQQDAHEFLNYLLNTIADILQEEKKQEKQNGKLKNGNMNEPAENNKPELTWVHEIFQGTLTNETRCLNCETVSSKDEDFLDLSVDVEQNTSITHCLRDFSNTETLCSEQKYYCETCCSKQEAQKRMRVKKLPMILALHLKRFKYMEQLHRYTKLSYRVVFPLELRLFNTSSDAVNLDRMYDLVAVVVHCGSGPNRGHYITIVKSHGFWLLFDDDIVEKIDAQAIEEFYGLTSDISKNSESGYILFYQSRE
How it was run: as §1

USP47 = biological target: T2, USP47 (UniProt Q96K76)
T2 sequence (whole entry): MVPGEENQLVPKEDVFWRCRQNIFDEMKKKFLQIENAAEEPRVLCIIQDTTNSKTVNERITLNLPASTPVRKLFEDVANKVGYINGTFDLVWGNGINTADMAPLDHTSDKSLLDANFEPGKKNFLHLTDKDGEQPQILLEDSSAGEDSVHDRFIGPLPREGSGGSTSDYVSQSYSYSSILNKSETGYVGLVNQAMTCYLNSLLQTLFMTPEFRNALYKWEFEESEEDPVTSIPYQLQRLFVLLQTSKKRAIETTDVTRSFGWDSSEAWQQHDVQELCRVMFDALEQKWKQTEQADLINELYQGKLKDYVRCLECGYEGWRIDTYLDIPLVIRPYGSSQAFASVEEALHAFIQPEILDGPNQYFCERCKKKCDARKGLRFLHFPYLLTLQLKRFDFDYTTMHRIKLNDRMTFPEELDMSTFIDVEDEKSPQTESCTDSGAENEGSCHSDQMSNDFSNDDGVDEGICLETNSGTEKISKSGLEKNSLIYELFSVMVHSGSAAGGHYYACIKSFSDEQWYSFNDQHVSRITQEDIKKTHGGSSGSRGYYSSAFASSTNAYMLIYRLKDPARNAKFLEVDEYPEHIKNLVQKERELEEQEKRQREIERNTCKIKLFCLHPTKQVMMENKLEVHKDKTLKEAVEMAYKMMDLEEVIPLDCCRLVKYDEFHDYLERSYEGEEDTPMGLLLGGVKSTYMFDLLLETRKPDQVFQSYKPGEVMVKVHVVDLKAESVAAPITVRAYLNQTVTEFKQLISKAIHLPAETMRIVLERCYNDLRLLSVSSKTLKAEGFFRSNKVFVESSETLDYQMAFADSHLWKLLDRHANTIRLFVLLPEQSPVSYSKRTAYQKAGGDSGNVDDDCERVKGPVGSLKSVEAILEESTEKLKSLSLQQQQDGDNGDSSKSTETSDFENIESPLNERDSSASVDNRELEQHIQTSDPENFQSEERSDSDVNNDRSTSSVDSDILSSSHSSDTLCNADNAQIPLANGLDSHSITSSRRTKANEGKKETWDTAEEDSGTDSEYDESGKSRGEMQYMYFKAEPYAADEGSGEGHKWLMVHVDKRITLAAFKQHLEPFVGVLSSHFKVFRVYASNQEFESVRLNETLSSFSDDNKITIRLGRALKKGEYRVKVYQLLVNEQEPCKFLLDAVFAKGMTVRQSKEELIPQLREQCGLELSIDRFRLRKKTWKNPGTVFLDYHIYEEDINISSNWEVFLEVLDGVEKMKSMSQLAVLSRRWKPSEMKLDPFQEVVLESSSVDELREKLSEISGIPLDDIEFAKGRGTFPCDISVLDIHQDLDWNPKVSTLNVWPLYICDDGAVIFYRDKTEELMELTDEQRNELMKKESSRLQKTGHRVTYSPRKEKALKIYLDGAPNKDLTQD
How it was run: as §1

USP48 = biological target: T3, USP48 (UniProt Q86UV5)
T3 sequence (whole entry): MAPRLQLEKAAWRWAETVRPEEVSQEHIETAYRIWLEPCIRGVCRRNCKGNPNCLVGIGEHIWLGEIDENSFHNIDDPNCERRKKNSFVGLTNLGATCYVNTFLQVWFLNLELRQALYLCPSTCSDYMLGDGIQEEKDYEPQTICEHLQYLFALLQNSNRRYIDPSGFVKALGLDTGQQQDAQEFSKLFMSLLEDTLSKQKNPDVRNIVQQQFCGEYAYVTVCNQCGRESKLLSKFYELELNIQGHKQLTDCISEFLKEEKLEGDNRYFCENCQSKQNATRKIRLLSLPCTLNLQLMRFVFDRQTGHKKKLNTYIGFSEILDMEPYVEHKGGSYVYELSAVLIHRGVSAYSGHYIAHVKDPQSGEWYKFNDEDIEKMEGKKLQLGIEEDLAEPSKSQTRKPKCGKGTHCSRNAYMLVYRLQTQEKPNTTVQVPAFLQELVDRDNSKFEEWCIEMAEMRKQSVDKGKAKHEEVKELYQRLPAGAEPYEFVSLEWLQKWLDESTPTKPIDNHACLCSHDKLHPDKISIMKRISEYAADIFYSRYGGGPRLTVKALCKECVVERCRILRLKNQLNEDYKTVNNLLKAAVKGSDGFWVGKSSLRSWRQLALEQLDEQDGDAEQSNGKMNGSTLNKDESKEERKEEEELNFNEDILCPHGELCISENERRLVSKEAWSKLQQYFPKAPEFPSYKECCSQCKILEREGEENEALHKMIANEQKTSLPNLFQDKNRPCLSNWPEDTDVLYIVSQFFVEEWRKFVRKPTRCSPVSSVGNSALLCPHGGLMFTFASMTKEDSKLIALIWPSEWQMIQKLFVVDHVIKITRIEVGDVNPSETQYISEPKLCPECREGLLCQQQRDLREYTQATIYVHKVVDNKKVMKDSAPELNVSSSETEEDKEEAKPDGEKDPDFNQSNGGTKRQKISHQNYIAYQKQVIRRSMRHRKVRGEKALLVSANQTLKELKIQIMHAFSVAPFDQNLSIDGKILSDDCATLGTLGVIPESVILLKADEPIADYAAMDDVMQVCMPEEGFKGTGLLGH
How it was run: as §1

USP5 = biological target: T4, USP5 (UniProt P45974)
T4 sequence (whole entry): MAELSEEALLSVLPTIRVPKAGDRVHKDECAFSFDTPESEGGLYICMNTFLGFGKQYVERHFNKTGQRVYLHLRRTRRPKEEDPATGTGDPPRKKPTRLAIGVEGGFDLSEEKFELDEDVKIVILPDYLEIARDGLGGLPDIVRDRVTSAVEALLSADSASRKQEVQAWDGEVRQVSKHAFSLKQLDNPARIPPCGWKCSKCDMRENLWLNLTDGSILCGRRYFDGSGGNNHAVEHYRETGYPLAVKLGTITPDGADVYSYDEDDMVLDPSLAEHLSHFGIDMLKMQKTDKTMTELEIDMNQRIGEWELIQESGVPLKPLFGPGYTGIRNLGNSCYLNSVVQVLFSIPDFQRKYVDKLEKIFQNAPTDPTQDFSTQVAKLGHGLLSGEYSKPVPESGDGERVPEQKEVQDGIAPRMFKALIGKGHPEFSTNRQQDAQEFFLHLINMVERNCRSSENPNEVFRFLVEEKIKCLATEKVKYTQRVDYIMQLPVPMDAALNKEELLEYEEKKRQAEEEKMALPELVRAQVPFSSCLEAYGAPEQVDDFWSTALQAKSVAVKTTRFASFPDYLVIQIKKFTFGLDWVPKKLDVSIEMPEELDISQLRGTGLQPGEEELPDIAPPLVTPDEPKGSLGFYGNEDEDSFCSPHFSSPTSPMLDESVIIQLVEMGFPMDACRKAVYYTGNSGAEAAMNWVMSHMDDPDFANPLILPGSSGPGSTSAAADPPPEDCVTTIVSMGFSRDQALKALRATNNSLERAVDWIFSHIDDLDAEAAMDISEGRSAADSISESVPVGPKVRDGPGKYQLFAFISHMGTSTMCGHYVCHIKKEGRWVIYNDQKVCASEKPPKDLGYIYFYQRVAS
How it was run: as §1

USP54 = USP54 (UniProt Q70EL1)
Sequence of USP54 (Q70EL1 whole entry): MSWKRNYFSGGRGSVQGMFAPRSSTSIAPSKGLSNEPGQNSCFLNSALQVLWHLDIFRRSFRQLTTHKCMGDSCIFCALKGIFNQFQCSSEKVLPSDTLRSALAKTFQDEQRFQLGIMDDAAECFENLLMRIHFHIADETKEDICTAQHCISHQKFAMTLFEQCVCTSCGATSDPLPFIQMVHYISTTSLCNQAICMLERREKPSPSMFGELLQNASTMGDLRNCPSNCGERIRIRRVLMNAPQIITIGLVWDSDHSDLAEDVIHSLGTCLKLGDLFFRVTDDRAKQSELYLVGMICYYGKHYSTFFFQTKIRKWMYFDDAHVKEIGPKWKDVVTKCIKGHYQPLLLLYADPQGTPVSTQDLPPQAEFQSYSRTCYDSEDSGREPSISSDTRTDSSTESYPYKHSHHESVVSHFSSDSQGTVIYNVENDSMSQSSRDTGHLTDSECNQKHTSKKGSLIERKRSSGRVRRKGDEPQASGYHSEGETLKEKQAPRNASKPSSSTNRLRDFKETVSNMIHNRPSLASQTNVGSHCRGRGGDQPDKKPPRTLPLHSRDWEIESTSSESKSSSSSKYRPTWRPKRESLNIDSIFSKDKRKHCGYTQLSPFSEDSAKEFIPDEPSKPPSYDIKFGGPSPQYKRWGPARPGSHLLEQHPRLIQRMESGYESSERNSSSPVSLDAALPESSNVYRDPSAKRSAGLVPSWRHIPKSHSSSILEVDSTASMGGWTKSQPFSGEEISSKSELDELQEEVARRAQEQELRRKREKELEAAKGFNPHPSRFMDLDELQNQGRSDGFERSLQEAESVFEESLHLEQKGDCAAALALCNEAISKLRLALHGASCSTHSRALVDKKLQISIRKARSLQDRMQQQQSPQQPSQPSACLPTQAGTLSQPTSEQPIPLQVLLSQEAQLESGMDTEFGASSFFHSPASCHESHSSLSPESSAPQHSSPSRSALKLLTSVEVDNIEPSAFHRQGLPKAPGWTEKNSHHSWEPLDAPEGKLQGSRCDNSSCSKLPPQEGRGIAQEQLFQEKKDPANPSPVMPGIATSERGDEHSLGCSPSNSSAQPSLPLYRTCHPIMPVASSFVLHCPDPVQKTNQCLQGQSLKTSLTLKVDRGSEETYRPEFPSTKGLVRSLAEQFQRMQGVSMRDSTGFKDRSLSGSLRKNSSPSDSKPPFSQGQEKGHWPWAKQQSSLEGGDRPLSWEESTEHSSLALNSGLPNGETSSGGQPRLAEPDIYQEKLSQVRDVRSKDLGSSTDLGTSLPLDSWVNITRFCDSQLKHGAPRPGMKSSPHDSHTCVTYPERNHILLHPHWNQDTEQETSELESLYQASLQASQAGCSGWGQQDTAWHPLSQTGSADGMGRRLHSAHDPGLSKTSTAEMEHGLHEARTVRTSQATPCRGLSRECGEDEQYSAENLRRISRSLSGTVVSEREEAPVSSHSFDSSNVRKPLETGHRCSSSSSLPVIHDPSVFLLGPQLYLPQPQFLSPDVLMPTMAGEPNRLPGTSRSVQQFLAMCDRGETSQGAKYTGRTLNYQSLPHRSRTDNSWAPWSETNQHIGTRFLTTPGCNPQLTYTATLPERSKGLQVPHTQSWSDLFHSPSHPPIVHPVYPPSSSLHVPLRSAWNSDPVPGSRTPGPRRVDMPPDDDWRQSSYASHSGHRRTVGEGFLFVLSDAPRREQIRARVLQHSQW
How it was run: as §1

USP7 = USP7 (UniProt Q93009)
Sequence of USP7 (Q93009 whole entry, looked up): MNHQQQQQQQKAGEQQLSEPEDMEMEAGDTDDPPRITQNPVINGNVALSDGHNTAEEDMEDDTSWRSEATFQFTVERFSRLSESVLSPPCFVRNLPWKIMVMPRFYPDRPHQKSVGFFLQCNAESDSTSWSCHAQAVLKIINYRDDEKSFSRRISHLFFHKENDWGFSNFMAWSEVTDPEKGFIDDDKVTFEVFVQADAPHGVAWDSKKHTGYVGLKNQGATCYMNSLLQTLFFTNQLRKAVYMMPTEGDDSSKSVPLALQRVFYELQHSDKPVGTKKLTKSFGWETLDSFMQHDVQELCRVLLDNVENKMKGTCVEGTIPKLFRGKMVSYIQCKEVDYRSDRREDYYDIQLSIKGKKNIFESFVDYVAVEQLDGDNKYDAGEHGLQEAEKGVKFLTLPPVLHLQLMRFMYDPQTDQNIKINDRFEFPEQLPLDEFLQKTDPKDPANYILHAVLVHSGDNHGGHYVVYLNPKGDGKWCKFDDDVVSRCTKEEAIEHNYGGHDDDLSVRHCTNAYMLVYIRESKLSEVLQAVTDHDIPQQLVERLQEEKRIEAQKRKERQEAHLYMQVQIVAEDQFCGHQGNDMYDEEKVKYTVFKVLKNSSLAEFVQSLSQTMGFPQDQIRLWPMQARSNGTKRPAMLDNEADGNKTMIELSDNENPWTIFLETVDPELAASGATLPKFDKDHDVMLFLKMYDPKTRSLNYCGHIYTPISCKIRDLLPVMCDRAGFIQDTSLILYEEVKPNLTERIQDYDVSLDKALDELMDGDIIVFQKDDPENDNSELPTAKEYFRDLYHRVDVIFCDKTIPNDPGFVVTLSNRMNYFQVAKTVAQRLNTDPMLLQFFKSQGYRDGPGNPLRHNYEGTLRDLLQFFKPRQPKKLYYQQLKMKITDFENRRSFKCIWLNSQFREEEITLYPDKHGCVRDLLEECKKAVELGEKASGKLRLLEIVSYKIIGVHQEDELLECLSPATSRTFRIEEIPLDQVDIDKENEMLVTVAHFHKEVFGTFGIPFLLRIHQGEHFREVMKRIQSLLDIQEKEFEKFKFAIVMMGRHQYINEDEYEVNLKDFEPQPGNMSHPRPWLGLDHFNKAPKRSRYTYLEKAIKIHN
How it was run: as §1

USP8 = biological target: T5, USP8 (UniProt P40818)
T5 sequence (whole entry): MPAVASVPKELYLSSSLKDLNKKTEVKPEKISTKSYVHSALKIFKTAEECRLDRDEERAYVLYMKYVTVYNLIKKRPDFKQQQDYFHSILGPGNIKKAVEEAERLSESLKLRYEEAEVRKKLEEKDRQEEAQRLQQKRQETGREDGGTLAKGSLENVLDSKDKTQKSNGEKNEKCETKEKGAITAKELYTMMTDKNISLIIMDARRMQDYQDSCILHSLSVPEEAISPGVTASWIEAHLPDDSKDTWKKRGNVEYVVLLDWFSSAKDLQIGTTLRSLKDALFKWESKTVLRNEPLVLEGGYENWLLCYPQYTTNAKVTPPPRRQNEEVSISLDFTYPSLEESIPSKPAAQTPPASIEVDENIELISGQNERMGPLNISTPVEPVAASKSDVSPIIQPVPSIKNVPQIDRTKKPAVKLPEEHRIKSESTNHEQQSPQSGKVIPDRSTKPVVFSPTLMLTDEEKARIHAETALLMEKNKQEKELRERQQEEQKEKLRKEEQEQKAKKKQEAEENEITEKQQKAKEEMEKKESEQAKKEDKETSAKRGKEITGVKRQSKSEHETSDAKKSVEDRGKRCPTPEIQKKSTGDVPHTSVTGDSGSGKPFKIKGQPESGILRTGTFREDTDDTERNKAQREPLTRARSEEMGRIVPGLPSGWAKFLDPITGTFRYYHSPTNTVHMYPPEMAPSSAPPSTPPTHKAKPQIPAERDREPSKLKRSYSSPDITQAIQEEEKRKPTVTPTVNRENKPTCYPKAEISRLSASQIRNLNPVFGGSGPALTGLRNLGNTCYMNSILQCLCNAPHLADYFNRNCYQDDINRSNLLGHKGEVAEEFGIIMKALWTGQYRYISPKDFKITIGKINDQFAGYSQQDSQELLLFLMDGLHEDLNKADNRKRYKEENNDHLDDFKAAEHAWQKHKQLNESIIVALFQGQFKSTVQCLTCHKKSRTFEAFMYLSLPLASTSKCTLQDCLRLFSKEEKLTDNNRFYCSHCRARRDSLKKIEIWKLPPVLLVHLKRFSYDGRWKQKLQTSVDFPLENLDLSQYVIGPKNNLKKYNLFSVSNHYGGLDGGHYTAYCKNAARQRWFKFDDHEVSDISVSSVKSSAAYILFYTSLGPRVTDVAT
How it was run: as §1

USP9X = USP9X (UniProt Q93008)
How it was run: as §1

UniProt O00487 = biological target: UniProt O00487
Sequence of UniProt O00487 (O00487 whole entry): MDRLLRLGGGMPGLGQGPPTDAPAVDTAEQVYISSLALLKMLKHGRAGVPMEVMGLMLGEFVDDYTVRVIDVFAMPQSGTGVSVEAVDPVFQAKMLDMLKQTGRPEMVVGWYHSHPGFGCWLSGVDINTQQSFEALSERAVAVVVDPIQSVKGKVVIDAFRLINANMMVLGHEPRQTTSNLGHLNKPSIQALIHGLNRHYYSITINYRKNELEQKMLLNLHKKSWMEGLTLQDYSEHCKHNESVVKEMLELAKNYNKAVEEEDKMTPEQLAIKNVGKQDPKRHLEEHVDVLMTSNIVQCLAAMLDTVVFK
How it was run: as §1

**Q.** What does the source list for `Cc1ccccc1OCC(=O)N1CCN(C(=O)CCl)CC1`?
**A.** log2 ratio of Biotin-Ahx-Ub-VS probe labelling (USP42): 0.258; log2 ratio of Biotin-Ahx-Ub-VS probe labelling (USP46): -0.329; log2 ratio of Biotin-Ahx-Ub-VS probe labelling (USP47): -1.19 (active); log2 ratio of Biotin-Ahx-Ub-VS probe labelling (USP48): -0.356; log2 ratio of Biotin-Ahx-Ub-VS probe labelling (USP5): 0.0461; log2 ratio of Biotin-Ahx-Ub-VS probe labelling (USP54): -0.923; log2 ratio of Biotin-Ahx-Ub-VS probe labelling (USP7): -0.701; log2 ratio of Biotin-Ahx-Ub-VS probe labelling (USP8): 0.0472; log2 ratio of Biotin-Ahx-Ub-VS probe labelling (USP9X): -0.0136; log2 ratio of Biotin-Ahx-Ub-VS probe labelling (UniProt O00487): 0.0797

Reference: the supplement of paper PMC11732987, “Enantioselective OTUD7B fragment discovery through chemoproteomics screening and high-throughput optimisation” (Communications Chemistry, 2025)
